ATXN viability = reduces viability in counter-screen for ATXN expression inhibitors | hit rate 0.49% among 400,000 | Potency, µM (series often up to 56.7 µM), hits mostly cytotoxic | S2 cells (HEK-293 line with an ATXN2-luciferase reporter) viability, CellTiter-Fluor protease fluorescence, 24 h | AID 651635; also: nearly all actives have a fitted effect of over 40% in size
ATXN2 expr inh = ATXN2 expression inhibition; AID 1745845; hit rate 0.72% among 360,000; Potency, µM (top dose mostly 57 µM), usual class: inhibitors; HEK-293 ATXN2-luciferase reporter, luminescence, 24 h; also: nearly all actives have a fitted effect of over 55% in size
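qHTS (up to 57 uM final) was run with 24 h compound exposure of reporter cells at 37 °C. Each well was multiplexed: SteadyGlo luminescence measured ATXN2-luciferase expression after a fluorogenic Gly-Phe-AFC viability readout (25 uM final).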
HepG2 tox = HepG2 cytotoxicity, counter-screen for TGF-b inhibitors. HepG2 CAGA-GFP viability, ATP luminescence, 18 h. Potency, µM (highest dose often 46.1 µM), actives largely listed as cytotoxic. hit rate 0.76% among 410,000. AID 588856
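CellTiter-Glo luminescence gave cytotoxicity after 18 hours at 37 degrees C. The cells were HepG2 CAGA-GFP in 1% FBS DMEM, stimulated with 500 pg/mL TGF-beta after compound addition. %Activity was normalised to no-cell wells (complete cell-killing) and DMSO (no toxicity), and curves were fitted and classified.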
TGFb inhibitor = inhibitors of TGF-b signaling; hit rate 1.2% among 410,000; Potency, µM (top dose mostly 46.1 µM), actives largely listed as inhibitors; AID 588855; HepG2 CAGA-GFP TGF-b/SMAD3 reporter, GFP fluorescence, 18 h; TGF-beta stimulated, 500 pg/mL final; also: nearly all actives have a fitted effect of over 65% in size
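First, reporter cells (HEPG2 CAGA-GFP) rested 2 h at 37 degrees C. Next, compounds were pinned in and TGF-beta added to 500 pg/mL final. After 18 h, GFP was imaged per cell and summed per well.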
GLP-1R agonist = GLP-1 receptor (human) agonism. P43220. HEK293 GLP-1R CRE-luciferase, luminescence, 4-6 h; cells express a hypersensitive GLP-1R form. Potency, µM (top dose mostly 45.6 µM), actives largely listed as activators. hit rate 0.007% among 380,000
Target sequence (P43220 whole entry, looked up): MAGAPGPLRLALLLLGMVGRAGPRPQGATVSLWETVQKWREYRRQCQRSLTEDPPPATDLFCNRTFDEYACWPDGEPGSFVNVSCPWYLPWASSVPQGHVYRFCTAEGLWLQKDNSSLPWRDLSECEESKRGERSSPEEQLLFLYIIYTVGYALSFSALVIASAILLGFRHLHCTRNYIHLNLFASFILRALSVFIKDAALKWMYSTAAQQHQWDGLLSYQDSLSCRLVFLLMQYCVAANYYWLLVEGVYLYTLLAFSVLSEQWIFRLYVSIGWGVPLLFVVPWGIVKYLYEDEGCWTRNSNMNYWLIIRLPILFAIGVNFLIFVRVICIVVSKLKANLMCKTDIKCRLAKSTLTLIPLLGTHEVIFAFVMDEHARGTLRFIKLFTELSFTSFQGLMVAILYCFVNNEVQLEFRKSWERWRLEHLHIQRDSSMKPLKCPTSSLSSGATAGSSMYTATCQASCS
GLP1R inv ag = acts as inverse agonist at human GLP-1 receptor; AID 624417; Potency, µM (titrated, usually from 38.3 µM), hits mostly inhibitors; HEK293 GLP-1R CRE-luciferase, luminescence, 24 h; GLP-1R form is constitutively active; hit rate 1.6% among 410,000; also: nearly all actives have a fitted effect of over 55% in size
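Luminescence readout: a drop in cAMP-driven luciferase signal flags inverse agonism at a constitutively active GLP-1R stably expressed in HEK293. Compound exposure lasted 24 hr at 37 deg C, 5% CO2.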
Numbers stand for hits; 0 = inactive; ? = inconclusive; - = not tested or not shown. Hits are enriched below; roughly 3.7% of the tested compounds scored in any of these assays. Calls follow the shape of the dose curve; as a rule, active = well fitted curve in the direction sought with a large enough effect; inconclusive = small, poorly fitted or top-dose-only effect, or another doubt; inactive = no such curve, though single readings can be large; an effect the other way counts as inactive or inconclusive.

SMILES	ATXN viability	ATXN2 expr inh	HepG2 tox	TGFb inhibitor	GLP-1R agonist	GLP1R inv ag
O=c1[nH]c(=O)n(Cc2ccc(F)cc2)c(O)c1/C=N/Nc1ccccc1	?	0	0	0	0	4.5µM
CCCCCSc1cc(O)c(C(CNC)C(C)C)cc1OC (configuration not stated)	0	0	0	0	0	10µM
c1ccc2c(CN3CCCCCC3)c[nH]c2c1	0	0	0	0	0	0
CCCCCSc1cc(OC)c(CCN(C)C)cc1OC	0	0	0	0	0	?
CN(C)c1ccc(N=O)cc1	-	-	0	5.01µM	-	-
c1cc2c(cc1[C@H]1OC[C@H]3[C@H]1CO[C@H]3c1ccc3c(c1)OCO3)OCO2	-	0	-	-	-	-
O=C1CC2OCC=C3CN4CCC56c7ccccc7N1C5[C@H]2[C@H]3C[C@H]46 (some centres not stated) (tested in a mixture with another compound)	-	-	-	-	0	-
Cc1ccc(NC(=O)NCc2ccc3c(c2)CCN3C(=O)c2ccccc2)c(Cl)c1	0	0	0	?	-	0
O=c1c(C2CC(c3ccc(-c4ccc(Br)cc4)cc3)Cc3ccccc32)c(O)sc2ccccc12 (configuration not stated)	0	?	-	-	-	-
COC1=C(C)C(=O)c2c(c(COC(N)=O)c3n2C[C@@H]2[C@@H]3N2C)C1=O (some centres not stated)	-	-	7.1µM	4.5µM	-	-
O=C(COc1ccc2ccccc2c1)N1CCN(CC2CC3C=CC2C3)CC1 (configuration not stated)	0	0	0	?	0	8.9µM
O=Cc1cn(Cc2ccc([N+](=O)[O-])cc2)c2ccccc12	0	?	0	2.2µM	0	2.2µM
CN[C@H]1C[C@@H](N)[C@H](O)[C@@H](O[C@@H]2O[C@H](CO)[C@H](O)[C@@H]3OC4(O[C@H]23)O[C@H](C(N)CO)[C@H](O)[C@H](O)[C@H]4O)[C@@H]1O (some centres not stated)	0	-	-	-	-	-
COc1ccccc1CN1CCN(C(=O)COc2ccc3ccccc3c2)CC1	0	0	0	0	0	10µM
Cc1ccc(Cn2cc(C=O)c3ccccc32)cc1	?	?	0	0.35µM	0	?
CC(C)COP(=O)(OCC(C)C)C(Nc1ccccc1)c1ccccc1 (configuration not stated)	0	0	0	?	0	11µM
C=C1C(=O)OC2CC3(C)OC3CCC(C)=CC(OC(C)=O)C12 (configuration not stated)	-	?	0	17.8µM	0	?
C[C@]12CCC3C(CC[C@H]4C[C@H](O)CC[C@]34C)C1C[C@@H](O)[C@H]2O (some centres not stated)	0	0	14µM	0	0	0
O=C1NC(=O)N(c2ccccc2)C(=O)/C1=C\C=C\c1ccccc1	14µM	14µM	0	7.1µM	0	?
CC1CCCC(C)N1/N=C/c1c[nH]c2ccc(Br)cc12 (configuration not stated)	0	0	18µM	?	0	?
O=C(Nc1ccccc1)N(Cc1ccc2c(c1)OCO2)C1CCN(Cc2ccccc2)CC1	0	0	0	?	-	?
COc1cc2c3cc1Oc1c(OC)c(OC)cc4c1[C@H](Cc1ccc(cc1)Oc1cc(ccc1O)C[C@H]3N(C)CC2)N(C)CC4	14µM	0	0	?	0	0
CCOC(=O)c1ccccc1C(=O)OCC	0	0	0	0	0	0
COc1ccc(CC(N)c2csc(NC(=O)Nc3ccccc3Oc3ccccc3)n2)cc1 (configuration not stated)	-	?	10µM	?	0	?
CC/C(=C\C=C\[C@@H]1C=C[C@@H]2CCC[C@H]2[C@@H]1C(=O)c1ccc[nH]1)[C@@H]1O[C@@H]([C@@H](C)C(=O)O)CC[C@@H]1C	?	?	16µM	11µM	0	2.5µM
SMILES	ATXN viability	ATXN2 expr inh	HepG2 tox	TGFb inhibitor	GLP-1R agonist	GLP1R inv ag
COc1ccc(-c2cnnn2-c2ccc(NC(=O)c3ccc(S(=O)(=O)N(C)C)cc3)cc2)cc1	-	-	0	0	-	0
COc1ccccc1CN1CCN(C(=O)COc2cccc(C)c2)CC1	0	0	0	0	0	?
CC1Sc2c(C(=O)O)c(=O)c3cc(F)c(N4CCNCC4)cc3n21 (configuration not stated)	0	0	-	-	-	-
Cc1ccc(Cn2c(=O)n(CCCCC(=O)NCc3ccccc3Cl)c(=O)c3ccccc32)cc1	?	?	0	0	0	0
O=P1(Oc2ccccc2)CC=CC(COC(c2ccccc2)(c2ccccc2)c2ccccc2)O1 (configuration not stated)	-	-	0	16µM	-	-
CC(C)(C)[C@]1(O)C[C@@H]2OC(=O)C[C@@]23C(=O)O[C@@H]2OC(=O)[C@H](O)C213 (some centres not stated)	-	0	-	-	-	-
COP(=S)(OC)Oc1ccc(S(N)(=O)=O)cc1	0	0	-	-	0	-
Cc1ccc([C@H]2C[C@@H](O)[C@H](n3cc(COC(=O)c4ccccc4)nn3)CN2CC2CCCCC2)cc1	0	0	0	0	0	0
CN1Cc2cnnn2-c2ccccc2C1C#N (configuration not stated)	?	0	0	0	0	?
CCN(CC)/[N+]([O-])=N/O	0	-	-	-	0	-
CC(C)c1ccc(N2C(=O)NC(=O)/C(=C/C=C/c3ccco3)C2=O)cc1	-	28µM	0	?	0	0
Oc1ccc([C@H]2CNCc3c2ccc(O)c3O)cc1O	?	0	-	-	0	-
COc1ccc(C(=O)Nc2ccc(S(=O)(=O)N(Cc3ccccc3)c3ccccc3)cc2)cc1	0	0	0	0	-	5µM
CC(=O)[C@@]1(O)CC[C@@H]2[C@@H]3CCC4=CC(=O)CC[C@]4(C)[C@]3(F)[C@@H](O)C[C@@]21C	-	-	-	-	0	-
CN[C@H](C)Cc1ccccc1	-	-	-	-	0	-
C[C@]12CC[C@H]3[C@@H](CCC4=CC(=O)CC[C@@H]43)[C@@H]1CC[C@@H]2OC(=O)CCC1CCCCC1	0	?	-	-	-	-
CCC(C)NC(=O)c1c(N)n(CC2CCCO2)c2nc3ccccc3nc12 (configuration not stated)	-	0	0	?	0	7.9µM
Cc1ccccc1C(O)(Cc1ccccc1)C1CN2CCC1CC2 (configuration not stated)	0	0	0	0	0	0.79µM
CC(=O)O[C@H]1CC[C@]2(C=O)C3CC[C@]4(C)[C@@H](C5=CC(=O)OC5)CC[C@]4(O)C3CC[C@]2(O)C1 (some centres not stated)	-	-	0	11µM	-	-
CCOc1ccc(NC(=O)CN(c2ccc(Cl)cc2C)S(=O)(=O)c2ccccc2)cc1	0	0	0	?	-	?

Screens as filed in PubChem.
